The source made the active and inactive calls. No stated cut-off is given here; in the data, active means fold change mostly below about -2 (no sharp cut-off); inactive means mostly above about -1.8.
Assay: modulation of TERT promoter-driven luciferase – cell-based, luciferase reporter, human, primary screen (AID 1259240)
Settings: A2780 TERT promoter luciferase reporter, 16 h; at 20 µM, fold versus average of vehicle-only wells

SMILES | fold change | outcome
CC(C)SC1=NSC2=NC(=O)/C(=C\c3ccco3)C(=N)N21 | 1.5 (inactive) | 
CC(C)CCSc1nc(-c2ccc([N+](=O)[O-])cc2)nc2c1c(=O)n(C)c(=O)n2C | 1.2 (inactive) | 
O=C(CN1C(=O)COc2ccc(S(=O)(=O)N3CCOCC3)cc21)NCc1ccc2c(c1)OCO2 | 1.18 (inactive) | 
c1coc(CSc2nc3ccccc3n3cnnc23)c1 | 1.16 (inactive) | 
CCS(=O)(=O)Nc1ccc(C2=NN(S(=O)(=O)c3ccc(F)cc3)C(c3cccs3)C2)cc1 (stereo not given) | 1.07 (inactive) | 
COC(=O)c1cc(NS(=O)(=O)c2cccc3cccnc23)cc(C(=O)OC)c1 | -1.91 (inactive) | 
Clc1ccc(-c2nnn3c2nc(NCC2CCCO2)c2ccccc23)cc1 (stereo not given) | -1.11 (inactive) | 
COc1ccccc1/C=c1\sc2nc(-c3cc(OC)c(OC)c(OC)c3)nn2c1=O | -1.32 (inactive) | 
C=CCOc1cccc(C2c3c(oc4ccccc4c3=O)C(=O)N2c2nc(C)c(C(C)=O)s2)c1 (stereo not given) | 1.02 (inactive) | 
Cc1ccc(C(C)C)cc1OCC(O)Cn1cnc2ccccc21 (stereo not given) | -1.17 (inactive) | 
COc1ccc(OC(C)c2nc(-c3ccc(OC)cc3)no2)cc1 (stereo not given) | 1.61 (inactive) | 
CCOC(=O)c1nn(-c2ccc(Cl)cc2)c(=O)c2c(NC(=O)C3CC3)scc12 | -1.1 (inactive) | 
CCNC(=O)CC1C(=O)N(c2ccc(F)cc2)C(=O)N1CCC(C)C (stereo not given) | 1.24 (inactive) | 
Cc1nc(SCC(=O)NCC2CCCO2)c2c(=O)n(C)c(=O)n(C)c2n1 (stereo not given) | 1.01 (inactive) | 
CCOC(=O)N1CCC(Nc2c(NC3CCC(C)CC3)c(=O)c2=O)CC1 (stereo not given) | 1.1 (inactive) | 
COc1cccc(N=c2oc3c(OC)cccc3cc2S(=O)(=O)c2ccccc2)c1 | -1.92 (inactive) | 
CCCc1nnc(NC(=O)Nc2ccccc2Cl)s1 | -1.54 (inactive) | 
CCCC1=NN(C(=O)CSCc2ccccc2Cl)C(O)(C(F)(F)F)C1 (stereo not given) | -2.03 (active) | 
CN1CCN(C(=O)C2CCN(c3ccc(N4CCOCC4)nn3)CC2)CC1 | -1.4 (inactive) | 
Cc1noc(C(=O)NC(C)C)c1Cl | 1.11 (inactive) | 

SMILES | fold change | outcome
O=C(CSc1nc2sc3c(c2c(=O)[nH]1)CCCC3)N1CCOCC1 | -4.39 (active) | 
CCOC(=O)C1CCN(c2cc(C)c(C#N)c3nc4ccccc4n23)CC1 | -2.16 (active) | 
COc1ccc(-n2c(C)c(C(C)=O)c3cc(OCC(N)=O)ccc32)cc1 | -1.38 (inactive) | 
Cc1ccc(CN2C(=O)C(C(C)C(=O)NCC3CCCO3)Sc3ccccc32)cc1 (stereo not given) | -1.61 (inactive) | 
Cc1ccc(S(=O)(=O)N2N=C(c3ccc(NS(C)(=O)=O)cc3)CC2c2ccco2)cc1 (stereo not given) | -1.45 (inactive) | 
CCOC(=O)Cn1c(=O)oc2cc(S(=O)(=O)NC3CCN(C(=O)OCC)CC3)ccc21 | 1.58 (inactive) | 
Cc1cc(NC(=O)CSc2nnc(Cn3c(=O)sc4ccccc43)n2-c2ccccc2)no1 | 1.22 (inactive) | 
Cc1ccc(-c2csc3ncnc(NCCC(=O)O)c23)cc1 | 1.18 (inactive) | 
COc1ccc(N2CN=c3s/c(=C4\C(=O)N(C)c5ccccc54)c(=O)n3C2)cc1 | -1.56 (inactive) | 
CC(C)(C)c1ccc(OCc2nc(-c3ccncc3)no2)c(Br)c1 | -1.23 (inactive) | 
c1ccc2c(c1)nc(N1CCN(C3CCCCC3)CC1)c1nncn12 | 1.24 (inactive) | 
CC1CCC(NC(=O)C(=O)Nc2ccc3nc4n(c(=O)c3c2)CCCCC4)CC1 (stereo not given) | 1 (inactive) | 
CCc1nc2c(cnn2-c2ccc(F)cc2)c(=O)n1-c1ccc(OC)c(Cl)c1 | 1.04 (inactive) | 
CCn1c(SCC(=O)Nc2nnc(C)s2)nnc1-c1c[nH]c2ccccc12 |  | inactive
CCCCNC(=O)c1ccc(CNc2c(NC3CCCC3)c(=O)c2=O)cc1 | 1.11 (inactive) | 
CC1(C)CC(=O)c2sc(NC(=O)Cc3ccc(Br)cc3)nc2C1 | -3.4 (active) | 
Cc1ccccc1Cn1nc(C)c(NC(=O)c2cc(C3CC3)on2)c1C | -1.04 (inactive) | 
c1cnc2c(SCc3cn4ccccc4n3)cccc2c1 | -1.15 (inactive) | 
O=C(Cc1ccc(NC2=NC3CS(=O)(=O)CC3S2)cc1)N1CCc2ccccc2C1 (stereo not given) | 1.1 (inactive) | 
O=C(CSc1nc(-c2ccco2)cc(C(F)(F)F)n1)N1CCc2ccccc21 | -1.91 (inactive) | 
